# From PubChem BioAssay (NCI)
# Compounds without any hit were thinned out: in the full panel of roughly 79,000, 15% have a hit. Values without a mark were called inactive. The source made the active and inactive calls. Rule as the data show it: active = growth inhibition above about 70%; inactive = the rest.
# Assay: NCI Yeast Anticancer Drug Screen. Data for the mec2-1 strain (AID 157)
# Settings: S. cerevisiae mec2-1 strain, at 50.0 µM, stronger effect = higher value
# Summary of the method: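 Vehicle-treated cultures served as reference for growth inhibition of compound-exposed mec2-1 yeast.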
row,Structure (SMILES),growth inhibition
1,COc1ccc2nc3cccc([N+](=O)[O-])c3c(NCCNCCN(C)C)c2c1,73% (active)
2,Cc1cccc(/C=N/NC(=S)NC2CCCCC2)n1,54.8%
3,COC(=O)C(=O)c1c(-c2ccc(Cl)c(Cl)c2)[nH]c2[nH]n(-c3ccccc3)c(=O)c2c1=O,82.8% (active)
4,c1ccc([P+](CCN2Cc3ccccc3C2)(c2ccccc2)c2ccccc2)cc1,78.9% (active)
5,Cc1cc(C)c2[s+]snc2c1,50.2%
6,CC(C)(Br)C(=O)/C=C/c1ccccc1,95.7% (active)
7,Cc1ccc(S(=O)(=O)NC(=O)C2C(=O)CC3(CCCCC3)CC2=O)cc1,30.1%
8,NC(=S)N1N=C2c3ccccc3CC[C@H]2[C@@H]1c1ccc(Cl)cc1,85.8% (active)
9,O=[N+]([O-])/C=C/c1cc2ccc3ccccc3c2[nH]1,98.8% (active)
10,O=C1C(=C2CCCC2)CCC1CN1CCCCC1 (configuration not stated),68.7%
11,OC(CC(O)(C(F)(F)F)C(F)(F)F)c1ccc(C(O)CC(O)(C(F)(F)F)C(F)(F)F)cc1 (configuration not stated),99.5% (active)
12,COc1cc2c(cc1OC)[C@@H](Nc1ccc(C#N)cc1)C1COC(=O)[C@@H]1C2c1cc(OC)c(O)c(OC)c1 (some centres not stated),91.5% (active)
13,O=c1cccccc1[O-].O=c1cccccc1[O-].O=c1cccccc1[O-].[Eu+3],91.7% (active)
14,O=C1c2ccccc2C(=O)c2sc(Nc3ccccc3Cl)nc21,91.2% (active)
15,NC(CCCCCCCCCCCCC(N)C(=O)c1ccccc1)C(=O)c1ccccc1 (configuration not stated),-9.95%
16,CC1=C(C)C(=O)C2=C(OCCO2)C1=O,-3.25%
17,c1ccc(-c2cc(C3CO3)c3ccccc3n2)cc1 (configuration not stated),74.5% (active)
18,S=C1C(=Nc2ccccc2)N(c2ccccc2)/C(=N\c2ccccn2)N1c1ccccc1,97.9% (active)

row,Structure (SMILES),growth inhibition
1,CCC(OC(C)=O)C1CC(C(C)C)CCC1C (configuration not stated),24.2%
2,CC(C)=CCc1c2c(c(O)c3c(=O)c(-c4ccc(O)c(O)c4)coc13)C=CC(C)(C)O2,88% (active)
3,O=C(NC(N1CCN(c2cc3c(cc2F)c(=O)c(C(=O)O)cn3C2CC2)CC1)(C(F)(F)F)C(F)(F)F)c1ccccc1,-19.2%
4,Fc1cc(F)c(F)c(S)c1F,92.3% (active)
5,COc1ccc2cc3c4cc5c(cc4cc[n+]3cc2c1OC)OCO5,92.2% (active)
6,CCCCCCCCNCCCCCCCC,99.7% (active)
7,Nc1cc(Cl)ccc1Nc1ccccc1,79.8% (active)
8,O=C(/C(=C/c1ccc(O)cc1)c1ccccc1)c1ccccc1,34.5%
9,O=Cc1ccccc1C=O,80.5% (active)
10,C1=CCN([B-](c2ccccc2)[C+]2CCCCC2)C=C1,98.7% (active)
11,CC/C(=C(\c1ccccc1)c1ccc(OCC[N+](C)(C)C)cc1)c1ccccc1,93% (active)
12,O=S(=O)(c1cccc(C(F)(F)F)c1)N1c2ccccc2-n2cccc2C1c1cccnc1 (configuration not stated),94.8% (active)
13,Nc1ccc2c(c1)C(=O)c1c(F)cccc1-2,38.6%
14,CN(C)/C(=N/C(=S)Nc1ccccc1)SCc1ccccc1,99.7% (active)
15,CCN(CC)C(=S)N/N=C(\C)c1ccccc1O,94.5% (active)
16,CC(C)OC(=O)NNc1cc(Cl)ccc1Cl,36.4%
17,CC(C)CCC[C@@H](C)[C@H]1CC[C@H]2[C@@H]3CC[C@H]4C[C@H](N)CC[C@]4(C)[C@H]3CC[C@]12C,46.2%
18,O=C1c2ccccc2-c2ccc(N=Cc3ccccc3)cc21,5%

# Same assay, conditions: S. cerevisiae mec2-1 strain, at 100.0 µM, stronger effect = higher value
row,Structure (SMILES),growth inhibition
1,COc1ccc2nc3cccc([N+](=O)[O-])c3c(NCCNCCN(C)C)c2c1,8%
2,Cc1cccc(/C=N/NC(=S)NC2CCCCC2)n1,8%
3,COC(=O)C(=O)c1c(-c2ccc(Cl)c(Cl)c2)[nH]c2[nH]n(-c3ccccc3)c(=O)c2c1=O,63%
4,c1ccc([P+](CCN2Cc3ccccc3C2)(c2ccccc2)c2ccccc2)cc1,95% (active)
5,Cc1cc(C)c2[s+]snc2c1,29%
6,CC(C)(Br)C(=O)/C=C/c1ccccc1,48%
7,Cc1ccc(S(=O)(=O)NC(=O)C2C(=O)CC3(CCCCC3)CC2=O)cc1,83% (active)
8,NC(=S)N1N=C2c3ccccc3CC[C@H]2[C@@H]1c1ccc(Cl)cc1,88% (active)
9,O=[N+]([O-])/C=C/c1cc2ccc3ccccc3c2[nH]1,93% (active)
10,O=C1C(=C2CCCC2)CCC1CN1CCCCC1 (configuration not stated),96% (active)
11,OC(CC(O)(C(F)(F)F)C(F)(F)F)c1ccc(C(O)CC(O)(C(F)(F)F)C(F)(F)F)cc1 (configuration not stated),99% (active)
12,COc1cc2c(cc1OC)[C@@H](Nc1ccc(C#N)cc1)C1COC(=O)[C@@H]1C2c1cc(OC)c(O)c(OC)c1 (some centres not stated),91% (active)
13,O=c1cccccc1[O-].O=c1cccccc1[O-].O=c1cccccc1[O-].[Eu+3],98% (active)
14,O=C1c2ccccc2C(=O)c2sc(Nc3ccccc3Cl)nc21,98% (active)
15,NC(CCCCCCCCCCCCC(N)C(=O)c1ccccc1)C(=O)c1ccccc1 (configuration not stated),91% (active)
16,CC1=C(C)C(=O)C2=C(OCCO2)C1=O,20%
17,c1ccc(-c2cc(C3CO3)c3ccccc3n2)cc1 (configuration not stated),98% (active)
18,S=C1C(=Nc2ccccc2)N(c2ccccc2)/C(=N\c2ccccn2)N1c1ccccc1,97% (active)

row,Structure (SMILES),growth inhibition
1,CCC(OC(C)=O)C1CC(C(C)C)CCC1C (configuration not stated),76% (active)
2,CC(C)=CCc1c2c(c(O)c3c(=O)c(-c4ccc(O)c(O)c4)coc13)C=CC(C)(C)O2,85% (active)
3,O=C(NC(N1CCN(c2cc3c(cc2F)c(=O)c(C(=O)O)cn3C2CC2)CC1)(C(F)(F)F)C(F)(F)F)c1ccccc1,67%
4,Fc1cc(F)c(F)c(S)c1F,99% (active)
5,COc1ccc2cc3c4cc5c(cc4cc[n+]3cc2c1OC)OCO5,97% (active)
6,CCCCCCCCNCCCCCCCC,98% (active)
7,Nc1cc(Cl)ccc1Nc1ccccc1,92% (active)
8,O=C(/C(=C/c1ccc(O)cc1)c1ccccc1)c1ccccc1,85% (active)
9,O=Cc1ccccc1C=O,90% (active)
10,C1=CCN([B-](c2ccccc2)[C+]2CCCCC2)C=C1,99% (active)
11,CC/C(=C(\c1ccccc1)c1ccc(OCC[N+](C)(C)C)cc1)c1ccccc1,99% (active)
12,O=S(=O)(c1cccc(C(F)(F)F)c1)N1c2ccccc2-n2cccc2C1c1cccnc1 (configuration not stated),89% (active)
13,Nc1ccc2c(c1)C(=O)c1c(F)cccc1-2,67%
14,CN(C)/C(=N/C(=S)Nc1ccccc1)SCc1ccccc1,16%
15,CCN(CC)C(=S)N/N=C(\C)c1ccccc1O,99% (active)
16,CC(C)OC(=O)NNc1cc(Cl)ccc1Cl,77% (active)
17,CC(C)CCC[C@@H](C)[C@H]1CC[C@H]2[C@@H]3CC[C@H]4C[C@H](N)CC[C@]4(C)[C@H]3CC[C@]12C,-3%
18,O=C1c2ccccc2-c2ccc(N=Cc3ccccc3)cc21,24%
